For test [1], the target named is Serine/threonine-protein kinase SIK1 (Homo sapiens) (UniProt P57059). As to conditions: at 10 µM.
Test [2] addresses SRSF protein kinase 1 (Homo sapiens) (UniProt Q96SB4). As to conditions: at 1 µM.
Test [3] shares this target. The following applies: at 10 µM.
Test [4] deals with SRSF protein kinase 2 (Homo sapiens) (UniProt P78362). The following applies: at 1 µM.
For test [5] the target is unchanged. The following applies: at 10 µM.
In test [6] the target is Serine/threonine-protein kinase 33 (Homo sapiens) (UniProt Q9BYT3). The following applies: at 1 µM.
Serine/threonine-protein kinase 33 (Homo sapiens), sequence (Q9BYT3 whole entry, looked up): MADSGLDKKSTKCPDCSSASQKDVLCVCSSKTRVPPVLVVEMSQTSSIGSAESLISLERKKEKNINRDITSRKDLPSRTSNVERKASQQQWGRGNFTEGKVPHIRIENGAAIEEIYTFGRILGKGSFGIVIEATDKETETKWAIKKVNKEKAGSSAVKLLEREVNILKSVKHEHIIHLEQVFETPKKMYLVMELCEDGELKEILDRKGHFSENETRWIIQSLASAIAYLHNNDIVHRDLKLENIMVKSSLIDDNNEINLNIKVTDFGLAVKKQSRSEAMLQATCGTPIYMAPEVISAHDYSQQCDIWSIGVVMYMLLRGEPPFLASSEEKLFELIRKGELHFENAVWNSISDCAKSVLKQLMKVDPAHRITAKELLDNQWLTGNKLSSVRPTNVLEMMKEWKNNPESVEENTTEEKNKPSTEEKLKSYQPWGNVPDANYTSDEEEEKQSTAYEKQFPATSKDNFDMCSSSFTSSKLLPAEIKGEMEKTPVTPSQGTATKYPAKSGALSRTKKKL
Test [7] shares this target. The following applies: at 10 µM.
The target of test [8] is Serine/threonine-protein kinase PLK2 (Homo sapiens) (UniProt Q9NYY3). The following applies: at 1 µM.
Serine/threonine-protein kinase PLK2 (Homo sapiens), sequence (Q9NYY3 whole entry, looked up): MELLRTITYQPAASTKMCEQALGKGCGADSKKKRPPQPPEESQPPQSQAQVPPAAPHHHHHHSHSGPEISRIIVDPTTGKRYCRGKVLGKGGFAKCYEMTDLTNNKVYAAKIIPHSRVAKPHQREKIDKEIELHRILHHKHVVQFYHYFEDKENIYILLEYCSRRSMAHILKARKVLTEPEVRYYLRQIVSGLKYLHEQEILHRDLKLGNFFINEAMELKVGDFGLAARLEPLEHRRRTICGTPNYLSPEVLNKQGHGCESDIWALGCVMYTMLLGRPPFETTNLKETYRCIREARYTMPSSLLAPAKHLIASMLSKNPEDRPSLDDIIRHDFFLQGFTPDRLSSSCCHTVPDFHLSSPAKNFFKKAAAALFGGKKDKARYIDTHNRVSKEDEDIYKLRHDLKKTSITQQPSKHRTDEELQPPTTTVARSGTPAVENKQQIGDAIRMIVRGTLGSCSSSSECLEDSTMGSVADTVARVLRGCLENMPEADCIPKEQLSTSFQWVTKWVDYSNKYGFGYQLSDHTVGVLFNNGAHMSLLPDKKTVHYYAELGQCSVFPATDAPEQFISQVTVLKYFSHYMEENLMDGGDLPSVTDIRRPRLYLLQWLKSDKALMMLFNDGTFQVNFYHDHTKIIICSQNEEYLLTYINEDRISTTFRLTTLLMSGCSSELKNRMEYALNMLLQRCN
Test [9] has the same target. The following applies: at 10 µM.
For test [10], the target named is Tyrosine-protein kinase SYK (Homo sapiens) (UniProt P43405). The following applies: at 1 µM.
Test [11] has the same target. As to conditions: at 10 µM.
Test [12] deals with T1, Mitogen-activated protein kinase kinase kinase 7 (Homo sapiens) (UniProt O43318).
T1 sequence (whole entry): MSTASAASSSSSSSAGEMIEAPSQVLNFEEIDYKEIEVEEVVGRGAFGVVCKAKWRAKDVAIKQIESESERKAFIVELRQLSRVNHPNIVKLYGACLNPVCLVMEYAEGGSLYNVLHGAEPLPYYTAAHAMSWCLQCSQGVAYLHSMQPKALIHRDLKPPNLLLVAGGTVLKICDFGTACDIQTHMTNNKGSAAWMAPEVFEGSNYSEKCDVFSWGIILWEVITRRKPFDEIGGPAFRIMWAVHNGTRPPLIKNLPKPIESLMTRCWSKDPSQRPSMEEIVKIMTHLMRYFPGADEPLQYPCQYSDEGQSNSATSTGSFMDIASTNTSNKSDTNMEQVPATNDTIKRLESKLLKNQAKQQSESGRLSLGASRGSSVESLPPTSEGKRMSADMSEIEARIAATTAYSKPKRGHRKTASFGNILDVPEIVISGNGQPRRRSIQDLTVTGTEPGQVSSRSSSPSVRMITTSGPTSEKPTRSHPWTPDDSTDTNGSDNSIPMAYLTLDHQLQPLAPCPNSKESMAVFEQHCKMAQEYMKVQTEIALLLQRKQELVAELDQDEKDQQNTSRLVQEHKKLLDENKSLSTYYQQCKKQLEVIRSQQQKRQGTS
The following applies: at 1 µM.

The target of test [13] is T1, Mitogen-activated protein kinase kinase kinase 7 (Homo sapiens). As to conditions: at 10 µM.
In test [14] the target is T2, Serine/threonine-protein kinase TAO1 (Homo sapiens) (UniProt Q7L7X3).
T2 sequence (whole entry): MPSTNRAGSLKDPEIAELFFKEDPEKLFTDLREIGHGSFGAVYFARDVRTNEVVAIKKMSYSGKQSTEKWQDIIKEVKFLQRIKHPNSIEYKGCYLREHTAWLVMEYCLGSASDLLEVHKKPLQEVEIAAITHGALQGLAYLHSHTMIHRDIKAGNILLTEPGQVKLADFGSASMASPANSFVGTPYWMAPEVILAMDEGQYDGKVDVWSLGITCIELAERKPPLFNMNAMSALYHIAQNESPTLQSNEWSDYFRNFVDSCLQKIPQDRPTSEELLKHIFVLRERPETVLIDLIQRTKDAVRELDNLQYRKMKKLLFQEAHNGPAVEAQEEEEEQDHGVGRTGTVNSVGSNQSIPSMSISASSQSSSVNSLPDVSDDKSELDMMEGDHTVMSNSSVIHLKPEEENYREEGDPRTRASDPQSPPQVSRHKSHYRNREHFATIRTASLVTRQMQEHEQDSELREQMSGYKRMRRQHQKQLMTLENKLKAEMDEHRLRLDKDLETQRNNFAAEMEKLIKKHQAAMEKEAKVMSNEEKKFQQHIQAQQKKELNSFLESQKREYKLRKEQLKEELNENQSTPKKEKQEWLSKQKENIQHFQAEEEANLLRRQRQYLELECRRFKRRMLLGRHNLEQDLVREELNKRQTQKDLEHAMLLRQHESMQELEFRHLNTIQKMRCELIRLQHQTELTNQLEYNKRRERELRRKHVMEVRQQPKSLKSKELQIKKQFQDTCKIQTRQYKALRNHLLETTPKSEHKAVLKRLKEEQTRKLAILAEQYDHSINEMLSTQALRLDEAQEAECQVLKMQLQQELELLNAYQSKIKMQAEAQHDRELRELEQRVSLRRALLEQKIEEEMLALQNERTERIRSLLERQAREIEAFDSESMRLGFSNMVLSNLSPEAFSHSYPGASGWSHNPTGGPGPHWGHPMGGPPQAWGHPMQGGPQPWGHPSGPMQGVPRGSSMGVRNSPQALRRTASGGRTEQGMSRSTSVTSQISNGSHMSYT
As to conditions: at 1 µM.

In test [15] the target is T2, Serine/threonine-protein kinase TAO1 (Homo sapiens). The following applies: at 10 µM.
Test [16] deals with T3, Serine/threonine-protein kinase TAO2 (Homo sapiens) (UniProt Q9UL54).
T3 sequence (whole entry): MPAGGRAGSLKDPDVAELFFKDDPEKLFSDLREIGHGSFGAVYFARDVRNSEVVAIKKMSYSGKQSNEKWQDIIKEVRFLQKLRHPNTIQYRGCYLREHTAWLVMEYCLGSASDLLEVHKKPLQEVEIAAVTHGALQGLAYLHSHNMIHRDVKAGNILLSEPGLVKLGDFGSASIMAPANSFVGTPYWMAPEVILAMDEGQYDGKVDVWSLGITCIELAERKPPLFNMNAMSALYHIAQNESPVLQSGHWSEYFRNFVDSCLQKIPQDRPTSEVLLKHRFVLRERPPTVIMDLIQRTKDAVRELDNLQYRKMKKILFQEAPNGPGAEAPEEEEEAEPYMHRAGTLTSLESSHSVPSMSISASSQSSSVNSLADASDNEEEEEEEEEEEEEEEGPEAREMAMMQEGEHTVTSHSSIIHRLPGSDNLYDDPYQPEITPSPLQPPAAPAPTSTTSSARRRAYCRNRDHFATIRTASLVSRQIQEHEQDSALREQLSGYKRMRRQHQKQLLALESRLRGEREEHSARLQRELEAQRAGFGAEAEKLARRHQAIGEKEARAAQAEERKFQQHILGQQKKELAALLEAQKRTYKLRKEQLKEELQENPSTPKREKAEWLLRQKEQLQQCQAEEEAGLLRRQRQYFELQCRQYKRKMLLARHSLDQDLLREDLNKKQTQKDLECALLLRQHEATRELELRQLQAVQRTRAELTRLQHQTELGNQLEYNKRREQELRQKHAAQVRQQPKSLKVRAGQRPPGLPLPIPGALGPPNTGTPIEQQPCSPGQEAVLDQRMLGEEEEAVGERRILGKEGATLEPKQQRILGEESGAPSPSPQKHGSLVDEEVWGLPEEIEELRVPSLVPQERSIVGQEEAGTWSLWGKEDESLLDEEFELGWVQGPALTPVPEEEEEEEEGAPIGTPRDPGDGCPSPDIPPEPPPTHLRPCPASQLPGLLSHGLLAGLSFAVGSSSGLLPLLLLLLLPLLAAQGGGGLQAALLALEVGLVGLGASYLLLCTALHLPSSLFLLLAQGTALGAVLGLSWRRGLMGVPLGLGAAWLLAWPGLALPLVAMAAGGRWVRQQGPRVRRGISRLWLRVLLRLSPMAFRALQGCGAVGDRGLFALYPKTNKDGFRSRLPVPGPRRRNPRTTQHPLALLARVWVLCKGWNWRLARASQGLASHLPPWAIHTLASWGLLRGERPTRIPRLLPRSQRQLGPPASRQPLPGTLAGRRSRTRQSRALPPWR
The following applies: at 1 µM.

The target of test [17] is T3, Serine/threonine-protein kinase TAO2 (Homo sapiens). As to conditions: at 10 µM.
Test [18] addresses T4, Serine/threonine-protein kinase TAO3 (Homo sapiens) (UniProt Q9H2K8).
T4 sequence (whole entry): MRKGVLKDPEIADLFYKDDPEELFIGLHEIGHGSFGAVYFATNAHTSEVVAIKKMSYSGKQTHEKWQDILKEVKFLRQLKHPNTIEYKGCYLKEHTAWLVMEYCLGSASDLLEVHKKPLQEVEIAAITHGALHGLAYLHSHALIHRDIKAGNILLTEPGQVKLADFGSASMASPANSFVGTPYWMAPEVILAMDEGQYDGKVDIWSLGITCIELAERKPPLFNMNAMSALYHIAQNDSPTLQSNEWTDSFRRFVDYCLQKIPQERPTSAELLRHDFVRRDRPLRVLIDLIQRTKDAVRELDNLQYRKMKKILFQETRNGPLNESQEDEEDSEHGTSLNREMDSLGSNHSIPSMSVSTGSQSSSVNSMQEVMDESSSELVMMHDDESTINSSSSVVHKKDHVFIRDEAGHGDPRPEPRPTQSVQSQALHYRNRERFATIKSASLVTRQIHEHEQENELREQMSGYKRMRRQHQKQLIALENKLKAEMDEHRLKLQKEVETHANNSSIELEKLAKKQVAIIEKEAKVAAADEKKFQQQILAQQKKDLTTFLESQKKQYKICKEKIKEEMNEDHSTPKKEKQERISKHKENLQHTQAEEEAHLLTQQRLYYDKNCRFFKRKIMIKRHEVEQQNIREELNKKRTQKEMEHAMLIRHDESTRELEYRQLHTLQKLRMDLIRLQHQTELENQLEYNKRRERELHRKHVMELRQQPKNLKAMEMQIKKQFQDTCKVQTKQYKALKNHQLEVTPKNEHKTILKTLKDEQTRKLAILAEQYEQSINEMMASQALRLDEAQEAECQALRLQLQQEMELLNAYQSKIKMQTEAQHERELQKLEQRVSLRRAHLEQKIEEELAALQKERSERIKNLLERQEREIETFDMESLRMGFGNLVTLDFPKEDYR
As to conditions: at 1 µM.

The target in test [19] is T4, Serine/threonine-protein kinase TAO3 (Homo sapiens). The following applies: at 10 µM.
Test [20] concerns the target T5, Serine/threonine-protein kinase TBK1 (Homo sapiens) (UniProt Q9UHD2).
T5 sequence (whole entry): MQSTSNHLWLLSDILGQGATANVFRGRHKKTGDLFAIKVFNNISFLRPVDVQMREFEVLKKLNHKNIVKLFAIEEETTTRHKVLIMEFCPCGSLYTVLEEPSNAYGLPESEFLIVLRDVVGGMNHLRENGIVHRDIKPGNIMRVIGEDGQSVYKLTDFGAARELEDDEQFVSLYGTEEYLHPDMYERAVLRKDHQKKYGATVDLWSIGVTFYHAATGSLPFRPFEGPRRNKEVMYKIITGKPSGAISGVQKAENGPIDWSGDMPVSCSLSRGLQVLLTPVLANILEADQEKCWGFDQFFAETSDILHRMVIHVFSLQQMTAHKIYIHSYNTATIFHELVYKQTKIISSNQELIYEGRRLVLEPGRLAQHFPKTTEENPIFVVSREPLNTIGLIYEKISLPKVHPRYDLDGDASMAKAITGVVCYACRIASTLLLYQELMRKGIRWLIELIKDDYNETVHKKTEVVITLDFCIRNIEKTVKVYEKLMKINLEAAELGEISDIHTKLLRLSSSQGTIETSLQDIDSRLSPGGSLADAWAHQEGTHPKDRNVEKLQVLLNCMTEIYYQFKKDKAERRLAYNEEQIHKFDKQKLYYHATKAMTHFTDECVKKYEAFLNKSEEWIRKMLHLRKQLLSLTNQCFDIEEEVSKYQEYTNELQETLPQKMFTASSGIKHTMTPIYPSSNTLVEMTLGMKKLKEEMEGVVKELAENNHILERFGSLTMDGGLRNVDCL
The following applies: at 1 µM.

Here are results for four molecules from ChEMBL document CHEMBL2218924, “A broad activity screen in support of a chemogenomic map for kinase signalling research and drug discovery” (Biochem J, 2013).

SRSF protein kinase 1 (Homo sapiens), sequence (Q96SB4 whole entry): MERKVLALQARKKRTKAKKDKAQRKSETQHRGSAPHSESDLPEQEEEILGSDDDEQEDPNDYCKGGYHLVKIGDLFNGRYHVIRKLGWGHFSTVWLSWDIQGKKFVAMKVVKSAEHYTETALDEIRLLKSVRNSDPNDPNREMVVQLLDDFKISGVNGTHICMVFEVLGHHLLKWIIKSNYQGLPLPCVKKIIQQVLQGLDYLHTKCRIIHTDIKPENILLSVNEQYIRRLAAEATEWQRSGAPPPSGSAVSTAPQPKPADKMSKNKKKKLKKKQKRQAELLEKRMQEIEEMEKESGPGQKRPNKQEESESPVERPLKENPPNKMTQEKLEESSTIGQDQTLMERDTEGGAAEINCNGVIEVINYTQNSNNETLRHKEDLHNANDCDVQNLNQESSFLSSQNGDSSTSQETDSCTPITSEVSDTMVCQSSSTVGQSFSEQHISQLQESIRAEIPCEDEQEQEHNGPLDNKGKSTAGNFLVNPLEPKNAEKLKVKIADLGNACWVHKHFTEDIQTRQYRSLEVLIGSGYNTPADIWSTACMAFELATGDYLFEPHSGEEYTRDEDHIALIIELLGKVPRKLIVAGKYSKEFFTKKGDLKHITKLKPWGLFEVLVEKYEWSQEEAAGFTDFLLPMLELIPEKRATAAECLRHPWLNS
Serine/threonine-protein kinase SIK1 (Homo sapiens), sequence (P57059 whole entry): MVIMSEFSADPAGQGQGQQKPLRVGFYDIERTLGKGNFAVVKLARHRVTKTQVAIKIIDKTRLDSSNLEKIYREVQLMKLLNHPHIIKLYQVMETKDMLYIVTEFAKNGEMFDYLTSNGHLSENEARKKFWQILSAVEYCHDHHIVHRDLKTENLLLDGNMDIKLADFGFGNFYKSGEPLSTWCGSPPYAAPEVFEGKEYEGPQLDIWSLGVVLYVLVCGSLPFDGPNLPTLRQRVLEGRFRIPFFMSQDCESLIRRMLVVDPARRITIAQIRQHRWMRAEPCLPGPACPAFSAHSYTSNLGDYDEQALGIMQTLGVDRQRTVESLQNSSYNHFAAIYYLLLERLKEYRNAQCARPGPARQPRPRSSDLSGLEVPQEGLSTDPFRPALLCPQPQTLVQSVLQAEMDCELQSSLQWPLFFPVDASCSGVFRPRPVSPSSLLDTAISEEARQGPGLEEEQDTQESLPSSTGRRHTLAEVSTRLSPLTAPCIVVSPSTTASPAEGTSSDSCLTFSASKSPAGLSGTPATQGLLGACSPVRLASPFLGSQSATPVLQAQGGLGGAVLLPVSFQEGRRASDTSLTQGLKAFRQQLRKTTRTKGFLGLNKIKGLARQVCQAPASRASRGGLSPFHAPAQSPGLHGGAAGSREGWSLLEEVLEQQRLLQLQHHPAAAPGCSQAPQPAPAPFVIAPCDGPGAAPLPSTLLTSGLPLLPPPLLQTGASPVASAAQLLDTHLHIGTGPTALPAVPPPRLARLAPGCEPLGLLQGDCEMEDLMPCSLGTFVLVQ
SRSF protein kinase 2 (Homo sapiens), sequence (P78362 whole entry, looked up): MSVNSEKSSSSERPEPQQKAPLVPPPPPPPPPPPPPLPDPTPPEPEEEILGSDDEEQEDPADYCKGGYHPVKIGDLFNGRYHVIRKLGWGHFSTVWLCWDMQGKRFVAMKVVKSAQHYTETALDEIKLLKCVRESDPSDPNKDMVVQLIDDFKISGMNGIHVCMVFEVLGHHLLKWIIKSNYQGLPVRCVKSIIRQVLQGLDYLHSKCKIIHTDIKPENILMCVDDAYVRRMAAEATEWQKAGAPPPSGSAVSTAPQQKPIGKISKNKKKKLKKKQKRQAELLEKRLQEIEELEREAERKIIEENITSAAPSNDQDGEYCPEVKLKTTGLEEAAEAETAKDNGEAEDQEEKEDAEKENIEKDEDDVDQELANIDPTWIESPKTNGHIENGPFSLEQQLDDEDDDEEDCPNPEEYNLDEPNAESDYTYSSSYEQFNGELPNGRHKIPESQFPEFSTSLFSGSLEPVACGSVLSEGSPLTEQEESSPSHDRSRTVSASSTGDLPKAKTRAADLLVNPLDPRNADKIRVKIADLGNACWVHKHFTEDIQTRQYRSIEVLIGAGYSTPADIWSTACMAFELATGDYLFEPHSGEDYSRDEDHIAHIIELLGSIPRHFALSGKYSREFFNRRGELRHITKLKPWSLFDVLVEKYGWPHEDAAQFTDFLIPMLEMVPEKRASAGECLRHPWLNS

As to `O=C(Nc1cccc(Nc2nccc(Nc3cccc(C(F)(F)F)c3)n2)c1)C1CC1`, the residual activity in test [1] was determined as 50%; in test [2], 107%; in [3] it was 87%; in test [4], 96%; in test [5], 90%; in test [6], 102%. Further, the residual activity in [7] came to 89%; in test [8], 102%; in test [9] it was 73%; in [10], 79%; in test [11], 75%; in [12], 105%. Further, the residual activity in test [13] turned out to be 99%; in [14] it was 95%; in test [15], 56%; in [16], 92%; in [17] it was 29%; in [18], 104%. The residual activity in [19] is 67%; in [20], 78%.
`C[C@@H](N)[C@H]1CC[C@H](C(=O)Nc2ccncc2)CC1`: the residual activity in [1] was 115%; in test [2], 95%; in test [3], 103%; in [4], 103%; in [5] it was 113%; in test [6], 106%. Also, the residual activity in test [8] came to 100%; in test [9], 101%; in test [10] it was 110%; in [11], 102%; in [12] it was 109%; in test [13], 113%. The residual activity in test [14] is 93%; in test [15] it was 78%; in test [16], 112%; in test [17], 109%; in [18], 105%; in test [19] it was 103%. Further, the residual activity in test [20] worked out at 107%.
Consider `COc1cc2ncc(-c3ccccc3)nc2cc1OC`, for which the residual activity in test [5] came to 90%; in test [11], 100%; in test [12] it was 98%; in [13] it was 82%; in [15], 91%; in test [20], 91%.
Consider `Cc1ccc(NC2=CC(=O)c3sc(C)nc3C2=O)cc1`, for which the residual activity in test [1] came out at 91%; in test [2], 97%; in [3], 96%; in test [4] it was 98%; in test [5] it was 87%; in test [6] it was 88%. The residual activity came to 92% in [7]; 95% in [8]; 93% in test [9]; 99% in test [10]; 113% in test [11]; 86% in test [12]. Further, the residual activity amounted to 89% in test [13]; 91% in [14]; 77% in [15]; 95% in test [16]; 88% in test [17]; 94% in [18]. Besides, the residual activity in test [19] is 93%; in test [20] it was 77%.
